Compound activity: PubChem, several laboratories
CASP6 VEID inh: blocks human caspase-6 cleavage activity; P55212; purified caspase-6, Z-VEID-R110 cleavage fluorescence; inhibition, % at 12.5 µM; 350,000 tested, 0.53% active;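 active = mean inhibition across replicates at least about 35%, with every replicate also reaching that limit, limit read from the data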;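 also: 0% = median of neutral control wells and 100% = no fluorescence left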
Target sequence (P55212 24-179 limits assumed): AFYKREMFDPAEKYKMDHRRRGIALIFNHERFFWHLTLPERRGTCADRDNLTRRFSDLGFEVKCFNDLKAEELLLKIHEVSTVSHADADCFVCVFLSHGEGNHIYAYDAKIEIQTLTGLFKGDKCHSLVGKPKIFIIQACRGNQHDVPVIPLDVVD
Target sequence (P55212 194-293 limits assumed): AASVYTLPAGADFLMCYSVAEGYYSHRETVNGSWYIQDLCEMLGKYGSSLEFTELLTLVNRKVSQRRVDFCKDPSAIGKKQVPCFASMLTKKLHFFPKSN
NSD2 inh: NSD2 (human) methyltransferase inhibition | NSD2 peptide methylation, AlphaScreen, 120 min | inhibition, % at 12.5 µM | 310,000 tested, 0.54% active; in the data active = inhibition above about 50%
UBC9 SUMO inh: blocks human SUMOylation mediated by UBC9 | HTRF SUMOylation assay, SAE1/SAE2 + UBC9, in vitro | inhibition, % at 35 µM | 290,000 tested, 0.36% active; in the data active = inhibition above about 50%, passing the limit was not always enough
SIRT5 inh: inhibitors of human sirtuin-5 desuccinylase | Q9NXA8 | Purified SirT5, succinyl-peptide AMC, trypsin-coupled fluorescence | inhibition, % at 15 µM | 330,000 tested, 1.1% active; in the data active = inhibition above about 15%
* = called active by the depositor; · = no result shown; ! = repeats disagree. Most compounds without a hit are left out; they make up all but 1.6% or so of the library.

SMILES	CASP6 VEID inh	NSD2 inh	UBC9 SUMO inh	SIRT5 inh
Cc1noc(C)c1S(=O)(=O)N(C)C[C@@H]1Oc2ccc(NS(=O)(=O)c3cccs3)cc2CC(=O)N([C@@H](C)CO)C[C@H]1C	·	·	·	5.2
CC(=O)C1=C(O)C(=Cc2ccccc2)OC1=O	21.4	6.1	·	20.0*
CN1CCN(c2cc(CNC[C@H]3O[C@@H](n4cnc5c(=O)[nH]c(N)nc54)[C@H](O)[C@@H]3O)ccc2F)CC1	54.0*	·	·	-4.4
C[C@H](CO)N1C[C@H](C)[C@H](CN(C)Cc2ccc(C(F)(F)F)cc2)Oc2ccc(NC(=O)Nc3cccc4ccccc34)cc2CC1=O	4.0	·	·	0.3
CCN1/C(=C\C(=S)Nc2ccccc2)Sc2ccccc21	-1.4	7.3	-3.7	0.7
CCOc1cc2c(C#N)c(N3CCCCC3)nc(N)c2c(N)n1	·	11.6	95.7	·
CC(=O)N1CC2(C1)[C@@H](c1ccc(-c3ccc(C#N)cc3)cc1)[C@@H](CO)N2C(=O)C1CC1	0.5	·	·	-0.4
C[C@@H]1CN([C@H](C)CO)C(=O)c2cc(NC(=O)C3CC3)ccc2O[C@H]1CN(C)Cc1ccncc1	5.8	·	·	1.0
C[C@@H]1CCCCO[C@H](CN(C)S(=O)(=O)c2ccc(Cl)cc2)[C@@H](C)CN([C@@H](C)CO)C(=O)c2cc(NS(=O)(=O)c3ccc(Cl)cc3)ccc2O1	-0.8	·	·	11.0
CC(=O)N[C@H]1CC[C@H](CCNC(=O)C2CC2)O[C@@H]1CO	-1.4	·	·	0.2
C[C@H]1CN([C@@H](C)CO)C(=O)c2cc(NC(=O)Nc3ccc4c(c3)OCO4)ccc2O[C@H]1CN(C)C(=O)Nc1ccc2c(c1)OCO2	-4.3	·	·	16.4*
C[C@H]1CN([C@@H](C)CO)S(=O)(=O)c2ccc(C3=CCCCC3)cc2O[C@H]1CN(C)S(=O)(=O)c1ccc(F)cc1	-0.6	·	·	26.7*
O=C(Nc1ccccc1F)c1cc2c(s1)-c1ccccc1S(=O)(=O)C2	-0.7	-1.0	23.5	24.0*
COc1ccc(NC(=O)[C@@H]2CCCN2C(=O)[C@@H]2Cc3ccccc3CN2C(=O)OC(C)(C)C)cc1	2.7	-1.0	9.6	-0.7
C[C@@H]1CN([C@H](C)CO)C(=O)Cc2cc(NC(=O)NC3CCCCC3)ccc2O[C@@H]1CN(C)C(=O)NC1CCCCC1	·	·	·	-5.0
COc1ccc([C@H]2CC(=O)C[C@@H](CCn3cc(-c4ccccc4)nn3)O2)cc1	1.9	·	·	·
CN1CCN(CC(=O)NC(=O)NC2CCCCC2)CC1	-0.3	-3.1	·	0.0
CC(C)(C)NC(=O)/C=C/c1cccs1	1.6	-2.2	28.8	-1.5
CCC(=O)NC[C@@H]1[C@@H](c2ccc(C3=CCCCC3)cc2)[C@@H](CO)N1C(=O)C1CC1	0.1	·	·	1.3
CC(C)(C)CC(C)(C)SSc1n[nH]c(=S)s1	37.5*	-3.0	·	0.5
C[C@@H]1CN([C@@H](C)CO)C(=O)Cc2cc(NC(=O)C3CCCCC3)ccc2O[C@H]1CN(C)C(=O)Nc1ccc(F)cc1	·	·	·	-3.4
COc1ccc(NC(=O)Nc2ccc3c(c2)C(=O)N([C@@H](C)CO)C[C@H](C)[C@H](CN(C)Cc2ccc(C(F)(F)F)cc2)O3)cc1	-0.3	·	·	5.8
O=C(O)COc1ccccc1/C=N/NC(=O)CSc1nnc(SCc2cccc3ccccc23)s1	36.9*	7.7	22.8	17.1*
Cc1noc(C)c1NC(=O)Nc1ccc2c(c1)CC(=O)N([C@@H](C)CO)C[C@@H](C)[C@H](CN(C)C(=O)Nc1cccc3ccccc13)O2	·	·	·	-6.5
